The record followed here is PubChem BioAssay AID1445 (SRMLSC, 2008).

Among all 220,000 compounds or so, about 910 (0.41%) were called active.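 Rule for the calls: active = primary inhibition above the hit cutoff, then over 50% inhibition at one or more dose response concentrations (cut at about 23% in these data, passing the limit was not always enough); inconclusive = conflicting primary data, or primary hits not chosen for dose response; inactive = low primary inhibition, or under 50% at every dose.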 Many of the other results were omitted from the sample, so actives are more common in it than they were. Measured potencies and affinities stand elsewhere.

In this assay the target is Aminopeptidase N (Plasmodium falciparum (isolate 3D7)) (UniProt O96935). In words: P. falciparum M1AAP inhibitors, biochemical, fluorogenic H-Leu-NHMec substrate, 1536-well (AID 1445).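 Note: plate controls were DMSO full reaction for no effect and no enzyme background for full effect.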 To be noted: recombinant M1AAP, H-Leu-NHMec fluorogenic kinetic assay; at 30 µM, active compounds read high unless noted.
Chain of Aminopeptidase N (Plasmodium falciparum (isolate 3D7)) (O96935 whole entry, looked up): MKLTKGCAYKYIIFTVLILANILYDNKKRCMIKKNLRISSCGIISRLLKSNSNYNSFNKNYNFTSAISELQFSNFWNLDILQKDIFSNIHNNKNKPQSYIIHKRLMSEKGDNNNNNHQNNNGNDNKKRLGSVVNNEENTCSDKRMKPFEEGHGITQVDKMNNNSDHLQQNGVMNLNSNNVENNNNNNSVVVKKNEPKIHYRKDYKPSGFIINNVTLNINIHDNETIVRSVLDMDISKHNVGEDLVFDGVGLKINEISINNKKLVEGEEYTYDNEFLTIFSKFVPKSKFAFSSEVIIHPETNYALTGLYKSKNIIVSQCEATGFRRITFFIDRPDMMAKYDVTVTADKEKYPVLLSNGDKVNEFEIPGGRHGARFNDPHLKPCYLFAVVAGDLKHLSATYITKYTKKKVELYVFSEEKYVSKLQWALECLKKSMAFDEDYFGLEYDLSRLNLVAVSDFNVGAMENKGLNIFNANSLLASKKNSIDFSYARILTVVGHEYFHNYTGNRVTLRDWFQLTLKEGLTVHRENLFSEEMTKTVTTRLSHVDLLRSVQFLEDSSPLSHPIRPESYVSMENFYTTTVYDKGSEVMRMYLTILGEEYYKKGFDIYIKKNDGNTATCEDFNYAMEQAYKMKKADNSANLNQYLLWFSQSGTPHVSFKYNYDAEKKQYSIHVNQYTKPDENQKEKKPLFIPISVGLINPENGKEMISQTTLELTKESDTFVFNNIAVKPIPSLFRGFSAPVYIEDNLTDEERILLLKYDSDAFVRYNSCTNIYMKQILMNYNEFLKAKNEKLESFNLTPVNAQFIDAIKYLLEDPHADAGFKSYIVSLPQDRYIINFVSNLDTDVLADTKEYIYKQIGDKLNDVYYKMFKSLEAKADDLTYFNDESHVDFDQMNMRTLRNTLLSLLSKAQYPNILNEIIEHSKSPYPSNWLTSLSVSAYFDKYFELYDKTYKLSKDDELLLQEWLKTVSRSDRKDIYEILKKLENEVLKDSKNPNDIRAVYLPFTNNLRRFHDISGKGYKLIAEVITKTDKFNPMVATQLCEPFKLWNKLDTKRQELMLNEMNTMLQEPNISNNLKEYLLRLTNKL
The term inhibition denotes the relative decrease from the control value, in per cent. Turning to `Cc1ccc(C(=O)Nc2ccccc2C(=O)O)cc1NC(=O)COc1c(C)cccc1C`, the inhibition is 4.7% (inactive). As to `c1coc(-c2nc3nc4ccccc4nc3n2CC2CCCO2)c1` (configuration not stated), the inhibition is 26% (active). Turning to `O=S(=O)(Nc1cccc(S(=O)(=O)N2CCCCCC2)c1)c1ccccc1`, the inhibition was -2% (inactive).

As for `CC(=O)NNC(=S)NCCc1ccccc1`, the inhibition is 6.55% (inactive). In the case of `O=C(CCC1N=C2c3ccccc3N=C(SCc3ccc(Cl)cc3)N2C1=O)NCc1ccco1` (configuration not stated) it was 11.4% (inactive); in that of `COc1ccc2cc1Oc1ccc(cc1)C[C@H]1c3c(cc4c(c3Oc3cc5c(cc3OC)CCN(C)[C@@H]5C2)OCO4)CCN1C`, 2.7% (inactive).

In the case of `CC1=NOC(=O)/C1=C/c1ccc(-c2ccc(Cl)cc2)o1`, the inhibition was 5.39% (inactive). In the case of `COC(=O)c1cc2c(ccn2-c2ccc(F)cc2)n1CC(=O)OC(C)C` it was 1.89% (inactive); in that of `Cc1cc(Cl)ccc1OCC(=O)OC(C)C(=O)NC(N)=O` (configuration not stated), -2.23% (inactive).

In the case of `CCc1nnc(NS(=O)(=O)c2ccc(NC(=S)NC(=O)/C=C/c3ccc(OC)cc3)cc2)s1`, the inhibition is 2.25% (inactive). In the case of `O=C(Nc1nc(-c2cc3ccccc3oc2=O)cs1)c1ccco1` it was 13.4% (inactive); in that of `CCOC(=O)CNS(=O)(=O)c1ccc2c3c(cccc13)C(=O)N2CC`, 7.58% (inactive). Regarding `COCCCNc1ccc([N+](=O)[O-])cc1C(=O)Nc1cccc(C)n1`, the inhibition was 2.01% (inactive). With `CCOC(=O)CC(NC(C)=O)c1ccc([N+](=O)[O-])cc1` (configuration not stated), the inhibition is 2.95% (inactive). In the case of `COC(=O)C(C(C)=O)C1=C/C(=N\S(=O)(=O)c2ccc(C)cc2)c2ccccc2C1=O` (configuration not stated) it was 12.9% (inactive); in that of `NNC(=O)c1ccc(O)cc1O`, 11.6% (inactive). In the case of `C=CCNC(=S)/N=c1/scc(C)n1C` it was 6.8% (inactive); in that of `Cn1cc([N+](=O)[O-])c(C(=O)NNC(=O)c2ccc([N+](=O)[O-])cc2)n1`, 1.97% (inactive).

As to `COc1cccc(C2c3c(oc4ccccc4c3=O)C(=O)N2CCCN2CCOCC2)c1` (configuration not stated), the inhibition was 7.18% (inactive).

For the compound `COc1cc(/C=C/C(=O)NCCn2c(C)cc3ccccc32)cc(OC)c1OC`, the inhibition was 8.36% (inactive). As for `COCc1cc(C)nc(OCC(=O)N/N=C/c2ccco2)c1C#N`, the figure is 9.71% (inactive); as for `FC(F)(F)c1cccc(OCCN2CCN(Cc3ccccc3)CC2)c1`, -0.96% (inactive); as for `CC(=C\c1ccccc1)/C=C1/SC(=S)N(C(C(=O)O)C(C)C)C1=O` (configuration not stated), 8.4% (inactive). With `O=C(c1ccc2c(c1)OCO2)C1CCCN(C2CCN(CCc3ccccc3)CC2)C1` (configuration not stated), the inhibition was 6.4% (inactive). In the case of `CCc1cc(=O)oc2cc(C)c(CN3CCCC3)c(O)c12` it was 13.6% (inactive); in that of `N/C(=N\OC(=O)Cc1ccccc1[N+](=O)[O-])c1ccccn1`, -2.27% (inactive).

Turning to `Cc1oc(C)c2c(=O)ccc3c(c12)OC(N)=C(C#N)C3c1ccc(F)cc1` (configuration not stated), the inhibition is 3.21% (inactive).
